Experimental data from PubChem BioAssay (Tox21).
Records with an inconclusive call do not appear. Activity calls are given as the source filed them. Unless noted, calls follow the shape of the dose curve; as a rule, active = well fitted curve in the direction sought with a large enough effect in the repeat runs; inconclusive = weak or mixed curves; inactive = no such curve, though single readings can be large; an effect the other way counts as inactive or inconclusive.

Tests used:
[1] = target: Peroxisome proliferator-activated receptor delta (Homo sapiens) (UniProt Q03181); test: qHTS assay to identify small molecule agonists of the peroxisome proliferator-activated receptor delta (PPARd) signaling pathway (AID 743212; calls by dose curve)
Method in brief: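 HEK293H PPARd-bla cells; 5 h preincubation 37 C/5% CO2; compound (DMSO) 37 C; LiveBLAzer B/G FRET substrate 2 h RT; fluorescence intensity.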

[2] = qHTS assay to identify small molecule antagonists of the peroxisome proliferator-activated receptor delta (PPARd) signaling pathway - cell viability counter screen (AID 743213); also: nearly all actives have a fitted effect of over 50% in size
Method in brief: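 Luminescence from CellTiter-Glo, added after the bla read and incubated 30 min at room temperature, gives viability of HEK293H PPARd-bla cells exposed to compounds for 17 h at 37 C with 300 nM L165041.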

[3] = target: Peroxisome proliferator-activated receptor delta (Homo sapiens) (UniProt Q03181); test: qHTS assay to identify small molecule antagonists of the peroxisome proliferator-activated receptor delta (PPARd) signaling pathway (AID 743215; active = well fitted inhibition curve with a large enough effect in the signal ratio in the repeat runs, not every such curve was filed as active; the % refers to the signal ratio;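 also: cells stimulated with agonist L165041 at 300 nM final during compound exposure; series mostly up to about 62 µM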)
Method in brief: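 PPARd-bla HEK293H cells (UAS-bla reporter) preincubated 5 h, then given compound plus 300 nM final L165041 agonist for 17 h at 37 C. Beta-lactamase activity read by LiveBLAzer B/G FRET substrate fluorescence after 2 h at room temperature.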

[4] = qHTS assay to identify small molecule agonists of the farnesoid-X-receptor (FXR) signaling pathway - cell viability counter screen (AID 743218); also: nearly all actives have a fitted effect of over 45% in size
Method in brief: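 FXR-UAS-bla HEK 293T cells exposed to compounds for 16 h at 37C. Cytotoxicity read in the same wells by CellTiter-Glo luminescence after 30 min at room temperature, following the beta-lactamase FRET read.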

[5] = qHTS assay to identify small molecule antagonists of the farnesoid-X-receptor (FXR) signaling pathway - cell viability counter screen (AID 743221; active = well fitted cell-killing curve with a large enough effect in the repeat runs, not every such curve was filed as active; also: nearly all actives have a fitted effect of over 50% in size)
Method in brief: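 FXR-UAS-bla HEK 293T cells were treated with test compounds plus chenodeoxycholic acid (50 uM final) for 16 h at 37 C. Cell viability in the same wells was then read as CellTiter-Glo luminescence after 30 min at room temperature.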

[6] = target: Vitamin D3 receptor (Homo sapiens) (UniProt P11473); test: qHTS assay to identify small molecule agonists of the vitamin D receptor (VDR) signaling pathway (AID 743222; calls by dose curve)
Method in brief: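 VDR-bla cells plated 4 h at 37 C, then exposed to compounds for 16 h at 37 C. Beta-lactamase reporter activity measured by fluorescence after 2 h room-temperature loading with LiveBLAzer B/G FRET substrate.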

[7] = qHTS assay to identify small molecule agonists of the vitamin D receptor (VDR) signaling pathway - cell viability counter screen (AID 743224); also: series mostly up to about 63 µM; nearly all actives have a fitted effect of over 50% in size
Method in brief: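 VDR-bla cells, 4 h after plating, exposed to compounds for 16 h at 37C; viability then read in the same wells as CellTiter-Glo luminescence after 30 min at room temperature, following the bla FRET read.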

[8] = qHTS assay to identify small molecule antagonists of the vitamin D receptor (VDR) signaling pathway - cell viability counter screen (AID 743225); also: nearly all actives have a fitted effect of over 50% in size
Method in brief: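 VDR-bla HEK 293T cells, 4 h pre-incubation at 37C, then compound plus 1-alpha,25-dihydroxyvitamin D3 (3 nM final) for 16 h. After the beta-lactamase FRET read, CellTiter-Glo was added to the same wells; luminescence after 30 min at room temperature.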

[9] = qHTS assay to identify small molecule agonists of the NFkB signaling pathway (AID 1159509; active = well fitted curve in the direction sought with a large enough effect in the signal ratio in the repeat runs, not every such curve was filed as active; the % refers to the signal ratio; also: series mostly up to about 61 µM)
Method in brief: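 NFkB-bla ME-180 cells carry a beta-lactamase reporter under an NF-kB response element. They were plated overnight, then exposed to compounds for 5 h at 37 C. Read-out is LiveBLAzer FRET after 1.5 hr at room temperature (405 nm excitation; 460/530 nm emission).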

[10] = qHTS assay to identify small molecule agonists of the NFkB signaling pathway - cell viability counter screen (AID 1159515; calls by dose curve; also: series mostly up to about 61 µM; nearly all actives have a fitted effect of over 55% in size)
Method in brief: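 NFkB-bla ME-180 cells, 2,000/well, plated overnight at 37 C; compound added for 5 hr at 37 C. Viability read in the same wells as the bla reporter, by CellTiter-Glo luminescence after 30 min at room temperature.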

[11] = qHTS assay to identify small molecule agonists of the endoplasmic reticulum stress response signaling pathway (AID 1159516; active = well fitted activation curve with a large enough effect in the signal ratio in the repeat runs, not every such curve was filed as active; the % refers to the signal ratio)
Method in brief: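 CellSensor ESRE-bla HeLa cells, 1,500 per well, plated overnight, then exposed to compounds for 5 hr at 37 C. Beta-lactamase reporter read with LiveBLAzer B/G FRET substrate after 2 hr at room temperature, 405 nm excitation, 460 and 530 nm emission.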

[12] = qHTS assay to identify small molecule agonists of the endoplasmic reticulum stress response signaling pathway - cell viability counter screen (AID 1159517; calls by dose curve)
Method in brief: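 HeLa cells carrying an ESRE-driven beta-lactamase reporter receive compound for 5 hr at 37 C. Cell viability is then gauged with CellTiter-Glo by luminescence, 30 min at room temperature.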

[13] = qHTS assay to identify small molecule antagonists of the retinoid-related orphan receptor gamma (ROR-gamma) signaling pathway - cell viability counter screen (AID 1159520); also: nearly all actives have a fitted effect of over 50% in size
Method in brief: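 Cytotoxicity was read from cellular ATP (CellTiter-Glo luminescence) after 16 hr at 37 C with 1 uM doxycycline induction. The inducer was added 2 hr after compound transfer to Tet-on ROR gamma CHO cells.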

[14] = target: Nuclear receptor ROR-gamma (Homo sapiens) (UniProt P51449); test: qHTS assay to identify small molecule antagonists of the retinoid-related orphan receptor gamma (ROR-gamma) signaling pathway (AID 1159521)
Method in brief: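 Tet-on RORγ CHO cells carrying a ROR response element–luciferase reporter were pretreated with compounds for 2 h, then induced with 1 uM (final) doxycycline hyclate for 16 h at 37 C. Antagonism was read as decreased ONE-Glo luminescence.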

[15] = qHTS assay to identify small molecule agonists of the peroxisome proliferator-activated receptor delta (PPARd) signaling pathway - cell viability counter screen (AID 743211); also: nearly all actives have a fitted effect of over 55% in size
Method in brief: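 PPARd-bla HEK293H cells (UAS-beta-lactamase reporter) were treated with compounds for 17 h at 37 C. Viability was then read in the same wells by CellTiter-Glo luminescence after 30 min at room temperature.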

[16] = target: Bile acid receptor (Homo sapiens) (UniProt Q96RI1); test: qHTS assay to identify small molecule antagonists of the farnesoid-X-receptor (FXR) signaling pathway (AID 743217; active = well fitted inhibition curve with a large enough effect in the signal ratio in the repeat runs, not every such curve was filed as active; the % refers to the signal ratio)
Method in brief: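 FXR-UAS-bla HEK 293T cells (beta-lactamase reporter) given compound plus chenodeoxycholic acid (50 uM final), 16 h at 37C. LiveBLAzer B/G FRET substrate added for 2 h at room temperature; fluorescence read.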

[17] = target: Bile acid receptor (Homo sapiens) (UniProt Q96RI1); test: qHTS assay to identify small molecule agonists of the farnesoid-X-receptor (FXR) signaling pathway (AID 743220; active = well fitted activation curve with a large enough effect in the signal ratio in the repeat runs, not every such curve was filed as active; the % refers to the signal ratio)
Method in brief: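 Beta-lactamase reporter under UAS control in GeneBLAzer FXR HEK 293T cells (5000/well) measured with LiveBLAzer FRET substrate after 2 h at room temperature. Compound exposure lasted 16 h at 37C.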

[18] = target: Vitamin D3 receptor (Homo sapiens) (UniProt P11473); test: qHTS assay to identify small molecule antagonists of the vitamin D receptor (VDR) signaling pathway (AID 743223; active = well fitted inhibition curve with a large enough effect in the signal ratio in the repeat runs, not every such curve was filed as active; the % refers to the signal ratio)
Method in brief: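 VDR-bla cells were plated, incubated 4 h at 37C, then given compound and 1alpha,25-dihydroxyvitamin D3 (3 nM final). After 16 h at 37C, LiveBLAzer B/G FRET substrate was added for 2 h at room temperature and fluorescence read.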

[19] = qHTS assay to identify small molecule agonists of the AP-1 signaling pathway - cell viability counter screen (AID 1159525; calls by dose curve; also: nearly all actives have a fitted effect of over 55% in size)
Method in brief: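 Luminescent ATP readout (Cell Titer Glo, 30 min RT), normalised to DMSO and tetra n-octyl ammonium bromide controls. Cells were ME-180 AP-1-bla in 0.5% dialyzed FBS Opti-MEM, with a 5 h, 37 °C compound exposure.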

[20] = qHTS assay to identify small molecule agonists of the AP-1 signaling pathway (AID 1159526; calls by dose curve)

Measured: Potency

Chain of Peroxisome proliferator-activated receptor delta (Homo sapiens) (Q03181 whole entry, looked up): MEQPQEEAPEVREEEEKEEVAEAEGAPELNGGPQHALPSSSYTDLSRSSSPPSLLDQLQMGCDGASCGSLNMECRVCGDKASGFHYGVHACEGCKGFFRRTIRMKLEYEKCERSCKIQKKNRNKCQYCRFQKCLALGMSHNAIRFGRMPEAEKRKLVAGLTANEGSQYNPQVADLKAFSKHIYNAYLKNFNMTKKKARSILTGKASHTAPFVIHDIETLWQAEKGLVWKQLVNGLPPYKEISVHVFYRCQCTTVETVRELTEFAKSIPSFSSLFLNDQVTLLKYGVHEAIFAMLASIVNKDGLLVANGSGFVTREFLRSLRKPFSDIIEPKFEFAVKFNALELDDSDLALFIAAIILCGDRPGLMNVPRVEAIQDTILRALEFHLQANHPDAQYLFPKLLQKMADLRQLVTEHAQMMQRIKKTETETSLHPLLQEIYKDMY
Chain of Bile acid receptor (Homo sapiens) (Q96RI1 whole entry, looked up): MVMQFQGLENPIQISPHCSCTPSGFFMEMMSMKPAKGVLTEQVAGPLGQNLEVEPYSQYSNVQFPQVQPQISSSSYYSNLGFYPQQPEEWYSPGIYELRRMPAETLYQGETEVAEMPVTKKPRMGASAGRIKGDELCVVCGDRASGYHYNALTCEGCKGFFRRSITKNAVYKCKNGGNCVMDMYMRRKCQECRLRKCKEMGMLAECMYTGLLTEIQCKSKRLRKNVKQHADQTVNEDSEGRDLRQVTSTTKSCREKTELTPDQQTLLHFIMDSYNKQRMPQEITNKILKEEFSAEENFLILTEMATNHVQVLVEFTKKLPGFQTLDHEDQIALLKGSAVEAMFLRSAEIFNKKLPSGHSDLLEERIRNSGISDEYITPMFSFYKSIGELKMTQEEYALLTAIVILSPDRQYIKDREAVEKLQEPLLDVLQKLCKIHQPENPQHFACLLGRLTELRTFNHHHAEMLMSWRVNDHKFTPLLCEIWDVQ
Chain of Vitamin D3 receptor (Homo sapiens) (P11473 whole entry, looked up): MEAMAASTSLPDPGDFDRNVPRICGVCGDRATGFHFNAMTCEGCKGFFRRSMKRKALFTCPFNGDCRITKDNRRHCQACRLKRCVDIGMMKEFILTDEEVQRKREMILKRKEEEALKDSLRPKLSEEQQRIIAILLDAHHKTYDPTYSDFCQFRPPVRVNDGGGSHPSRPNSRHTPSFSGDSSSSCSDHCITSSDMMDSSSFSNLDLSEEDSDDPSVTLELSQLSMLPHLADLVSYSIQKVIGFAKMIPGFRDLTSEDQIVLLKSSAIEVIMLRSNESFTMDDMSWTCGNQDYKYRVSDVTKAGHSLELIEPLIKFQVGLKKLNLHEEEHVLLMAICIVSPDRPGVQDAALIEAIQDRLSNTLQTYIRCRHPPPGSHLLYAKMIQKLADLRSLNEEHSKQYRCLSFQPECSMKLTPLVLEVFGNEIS

CCCOc1ccc2c(c1)CC[C@@H]1[C@@H]2CC[C@]2(C)C(OC)CC[C@@H]12 (some centres not stated)
inactive: [1] | [2] | [3] | [4] | [5] | [6] | [7] | [8] | [9] | [10] | [11] | [12] | [13] | [14]

Cc1ccc([N+](=O)[O-])cc1Cl
inactive: [15] | [1] | [2] | [3] | [16] | [4] | [17] | [6] | [18] | [9] | [10] | [11] | [12] | [13] | [19] | [20]

CCOC(=O)[C@H](CCc1ccccc1)N[C@@H](C)C(=O)N1Cc2cc(OC)c(OC)cc2C[C@H]1C(=O)O
inactive: [15] | [1] | [2] | [3] | [4] | [5] | [6] | [18] | [7] | [8] | [9] | [10] | [11] | [12] | [13] | [19] | [20]

CS(=O)(=O)c1ccc([C@@H](O)[C@@H](CF)NC(=O)C(Cl)Cl)cc1
inactive: [15] | [1] | [2] | [3] | [4] | [17] | [7] | [8] | [9] | [10] | [11] | [12] | [13] | [19] | [20]

CC(CNC1CCCCC1)OC(=O)c1ccccc1 (configuration not stated)
inactive: [15] | [1] | [2] | [3] | [4] | [17] | [5] | [7] | [8] | [9] | [10] | [11] | [12] | [13] | [19] | [20]

CC1=CC(=O)CC(C)(C)C1=O
inactive: [15] | [1] | [2] | [3] | [4] | [5] | [6] | [18] | [7] | [8] | [9] | [10] | [11] | [12] | [13] | [19] | [20]

COc1cc(N)c(Cl)cc1C(=O)NC1CCN(Cc2ccccc2)CC1
inactive: [15] | [1] | [2] | [3] | [16] | [4] | [17] | [6] | [18] | [7] | [8] | [9] | [10] | [11] | [12] | [13] | [19] | [20]

O=c1[nH]c(=O)n([C@H]2C[C@H](O)[C@@H](CO)O2)cc1C(F)(F)F
inactive: [15] | [1] | [2] | [3] | [4] | [17] | [5] | [18] | [7] | [8] | [9] | [10] | [11] | [12] | [13] | [19] | [20]

FC(F)(F)C(F)(F)C(F)(F)C(F)(F)C(F)(F)C(F)(F)C(F)(F)C(F)(F)Br
inactive: [15] | [1] | [2] | [3] | [4] | [17] | [5] | [6] | [18] | [7] | [8] | [9] | [10] | [11] | [12] | [13] | [19] | [20]

Oc1ccccc1C=NCc1ccccc1
inactive: [15] | [1] | [2] | [3] | [4] | [17] | [5] | [6] | [18] | [7] | [8] | [9] | [10] | [11] | [12] | [13] | [19] | [20]

CCOC(=O)COc1ccc2c(c1)CC(NCC(O)c1cccc(Cl)c1)CC2 (configuration not stated)
inactive: [1] | [2] | [3] | [4] | [5] | [6] | [18] | [7] | [9] | [10] | [11] | [12] | [13] | [14]

CCCNC(C)(C)COC(=O)c1ccccc1
inactive: [15] | [1] | [2] | [3] | [4] | [5] | [6] | [18] | [7] | [8] | [9] | [10] | [11] | [12] | [13] | [19] | [20]
